In PubChem BioAssay AID651871 (Sanford-Burnham Center for Chemical Genomics, 2012) one finds activity (protection/inhibition) data, which are given here for 1 molecule.

SMILES strings stand for the structures. Values joined by “and” are separate entries in the source; they are usually repeats but may differ in a detail not shown here. Equal entries are not always repeated.

The test concerns HL-1. Kind of test: protection of cardiomyocytes from stress damage, SAR follow-up, cell-based, panel, H9c2 and HL-1, ATP luminescence, set 2 (AID 651871).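 Note: cells exposed to stressor for 2 h before ATP readout; reference of the scale not given here.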 The conditions noted are these: H9c2/HL-1 cardiomyocytes, 2-deoxyglucose stress, with 2-deoxyglucose, run 8, at 19.8 µM (top of the series).

As to `COc1ccc2c(c1OC)C(=O)N1c3ccccc3C(=O)N(Cc3cccc(Cl)c3Cl)C21` (stereo unspecified), the activity (protection/inhibition) is 51.9% and 34.6%.
